Data taken from the supplement of paper PMC6555819.

Key:
Experiment in all cases: PBM binding z-score (relative to random genomic background probes); higher = stronger binding; sequences stand for … in GC…GCGATTGACAGCGTAGAATGAAGG
[1] = system: PPARg:RXRa DBDmut IVT, anti-RXR (DBD mutation: RXRa K156A/R161A, NR concentration 270 nM, RXRa partner concentration 90 nM)
Method in brief: (§1)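 Binding z-scores were set against random background probes. The data came from custom Agilent 4×180K protein-binding microarrays carrying double-stranded probes with 34-nt variable regions, incubated 1 h with ligand-free nuclear receptor dimers. Partner-specific antibodies detected binding, and scanned fluorescence was regression-normalized.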

[2] = system: PPARg:RXRa IVT, anti-PPARg (NR concentration 270 nM, RXRa partner concentration 90 nM)
Method in brief: as §1

[3] = system: PPARg DBDmut:RXRa IVT, anti-PPARg (DBD mutation: PPARg1 K132A/R137A, NR concentration 270 nM, RXRa partner concentration 90 nM)
Method in brief: as §1

[4] = system: PPARg DBDmut IVT, anti-PPARg (DBD mutation: PPARg1 K132A/R137A, NR concentration 270 nM)
Method in brief: as §1

[5] = system: PPARg homodimer (NR concentration 180 nM)
Method in brief: as §1

[6] = system: PXR:RXRa (NR concentration 270 nM, RXRa partner concentration 90 nM)
Method in brief: as §1

[7] = system: PXR homodimer (NR concentration 270 nM)
Method in brief: as §1

[8] = system: RARa:RXR (NR concentration 270 nM, RXRa partner concentration 90 nM)
Method in brief: as §1

[9] = system: RARa homodimer (NR concentration 270 nM)
Method in brief: as §1

[10] = system: RARb:RXRa (NR concentration 270 nM, RXRa partner concentration 90 nM)
Method in brief: as §1

[11] = system: RARb homodimer (NR concentration 270 nM)
Method in brief: as §1

[12] = system: RARg:RXRa (NR concentration 270 nM, RXRa partner concentration 90 nM)
Method in brief: as §1

[13] = system: RARg homodimer (NR concentration 270 nM)
Method in brief: as §1

[14] = system: RXRa DBDmut IVT, anti-RXR (DBD mutation: RXRa K156A/R161A, NR concentration 90 nM)
Method in brief: as §1

[15] = system: RXRa homodimer (NR concentration 180 nM)
Method in brief: as §1

[16] = system: THRa:RXRa (NR concentration 90 nM, RXRa partner concentration 90 nM)
Method in brief: as §1

[17] = system: THRa homodimer (NR concentration 90 nM)
Method in brief: as §1

[18] = system: VDR homodimer (NR concentration 270 nM)
Method in brief: as §1

Row | Sequence | PBM binding z-score [1] | PBM binding z-score [2] | PBM binding z-score [3] | PBM binding z-score [4] | PBM binding z-score [5] | PBM binding z-score [6] | PBM binding z-score [7] | PBM binding z-score [8] | PBM binding z-score [9] | PBM binding z-score [10] | PBM binding z-score [11] | PBM binding z-score [12] | PBM binding z-score [13] | PBM binding z-score [14] | PBM binding z-score [15] | PBM binding z-score [16] | PBM binding z-score [17] | PBM binding z-score [18]
1 | TAGCCTACGTCATTGGGCCAGTATAGTACGCATC | -0.24 | 0.164 | -0.121 | -0.0205 | -0.852 | -0.757 | -0.796 | -0.734 | -0.851 | -0.413 | -0.397 | -0.281 | -0.0336 | -0.739 | -0.232 | -0.688 | -0.62 | -0.718
2 | CAAACTTGGTCACAGAGGTCAAAGTCCGTGCGTA | 2.87 | 4.58 | 0.599 | 0.268 | 3.66 | 6.07 | 3.89 | 6.64 | 1.42 | 4.34 | 4.73 | 5.89 | 5.25 | 2.34 | 6.56 | 3.98 | 1.36 | 4.8
3 | CCTCGGAGGACAACGGGAGGTCAGAGCTGCCAGA | -0.505 | 0.451 | -1.39 | -1.24 | 2.26 | 2.45 | 0.352 | 2.8 | 0.367 | 2.92 | 3.43 | 3.93 | 3.4 | -0.419 | 1.76 | 3.04 | 1.32 | 1.08
4 | TAGCCTAGGTTATTGGGCCAGTATAGTACGCATC | 2.14 | 2.87 | -0.637 | 0.0704 | -0.257 | 0.000197 | -0.646 | 0.299 | -1.1 | 0.689 | 0.536 | 0.395 | 0.586 | -0.294 | 0.452 | 0.29 | -0.377 | -0.529
5 | TCTATTAGTTGATTAGAGCAACCGAAACAGCGGA | 1.66 | 0.345 | 0.782 | 0.622 | -0.0743 | 0.128 | -0.0101 | 0.143 | 0.166 | 0.00144 | -0.716 | 0.0982 | 0.245 | 0.765 | 0.293 | -0.353 | -0.739 | 0.18
6 | CCTCGGAGGACAGCAGGAGGTCAGAGCTGCCAGA | -0.448 | -0.212 | -1.03 | -2.54 | 1.7 | 1.55 | 0.245 | 1.79 | 0.518 | 2.62 | 3.24 | 3.07 | 2.93 | -0.25 | 1.56 | 2.41 | 0.786 | 0.762
7 | GCCGCTAGGTCAACTGATGGTCAGCTAAAGCTCG | 4.39 | 3.8 | -0.418 | -0.213 | 1.56 | 1.55 | -0.4 | 3.04 | 0.102 | 4.35 | 3.66 | 5.19 | 5.22 | 1.45 | 2.97 | 2.97 | 0.878 | -0.321
8 | GCTATTAGTTGAAAGTGCAACCGAATGATTCTCG | 0.238 | 0.262 | 0.449 | 0.384 | 0.768 | 0.683 | 0.384 | 0.526 | 0.153 | 0.775 | 0.667 | 0.42 | 0.38 | 1.14 | 0.575 | 0.147 | -0.293 | 0.388
9 | GCGACTGGGGCATCAGCAGGGTACCATAACTTAA | 3.75 | 2.79 | -0.747 | -0.946 | -0.494 | -0.289 | -0.457 | -0.268 | -1.05 | 0.517 | 0.489 | 0.0941 | 0.0483 | -0.313 | -0.0228 | 0.147 | -0.7 | -0.477
10 | CCTGCTAGGTCATGTTCAGCTAATCTACAGTATG | 4.06 | 2.94 | -0.127 | 0.556 | 1.51 | 1.07 | -0.338 | 1.53 | -0.173 | 3.63 | 2.65 | 3.26 | 3.95 | 2.42 | 2.13 | 2.51 | 1.08 | 0.754
11 | GGAACGGGGGCAAAGTTGATAGCATCTGTCGACG | 4.07 | 6.45 | 10.3 | 11.6 | 2.01 | 3.21 | 1.78 | 3.47 | 0.888 | 3.27 | 2.04 | 3.72 | 2.45 | 3.44 | 3.61 | 2.65 | 0.962 | 3.49
12 | CCTACTGGGACATCAGGTCATTGATATCAACGTT | 4.19 | 4.32 | 0.344 | 0.76 | 1.84 | 1.82 | 1.56 | 2.04 | 0.755 | 1.99 | 2.48 | 1.91 | 1.87 | 0.77 | 1.54 | 3.23 | 3.41 | 2.42
13 | CCTTACGCGTCAAGGTTATAGCACGGGTGGTACG | 0.185 | -0.0236 | -0.542 | -0.798 | 0.726 | 0.65 | 0.0877 | 1.02 | 0.124 | 0.97 | 0.818 | 0.576 | 0.348 | 0.122 | 1.06 | 1.5 | 0.517 | 0.299
14 | CGTCCAAGGTCAGTAGGTCAGTGAAAGCGACGTG | 5.03 | 6.09 | 0.33 | 0.924 | 4.32 | 3.23 | 0.64 | 4.46 | 1.39 | 5 | 4.74 | 5.95 | 6.1 | 2.72 | 4.05 | 3.35 | 1.74 | 1.94
15 | GCTGCTAGGTCAGGTTGGGCAGCTAACGGGTACG | 2.83 | 1.93 | -0.639 | -0.804 | 0.77 | -0.238 | -0.455 | 0.335 | -0.329 | 3.17 | 2.36 | 2.43 | 3.88 | 0.101 | 0.717 | 1.91 | 0.583 | 0.178
